# High-throughput results: PubChem BioAssay, The Scripps Research Institute Molecular Screening Center
# This is a sample that favours compounds with a hit; in the whole collection about 1.8% have one here.
# GSTO1 counter: GSTO1 inhibition, counter-screen for RBBP9 inhibitors; P78417; recombinant GSTO1, activity-based probe fluorescence polarization; inhibition, % at 5.96 µM; 1.1% of 300,000 active;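 active means inhibition above the campaign mean inhibition plus 3 SD, cut at about 35% in these data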;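 further: 0% = GSTO1-1 with DMSO and 100% = wells lacking GSTO1-1 enzyme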
# Target sequence (P78417 whole entry, looked up): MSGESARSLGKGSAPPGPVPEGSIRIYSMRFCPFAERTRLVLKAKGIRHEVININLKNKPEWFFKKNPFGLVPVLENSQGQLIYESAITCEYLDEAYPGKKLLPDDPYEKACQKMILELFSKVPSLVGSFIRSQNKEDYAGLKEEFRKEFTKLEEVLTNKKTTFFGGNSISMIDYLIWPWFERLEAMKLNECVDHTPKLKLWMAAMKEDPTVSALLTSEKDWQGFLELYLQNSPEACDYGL
# LYPLA1 counter: LYPLA1 (human) inhibition in PME1 counter-screen; O75608; recombinant LYPLA1, FP-Rh probe fluorescence polarization; inhibition, % at 5.9 µM; 0.16% of 320,000 active; AID 2174;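 active means inhibition above the mean of all tested compounds plus 3 SD, set per campaign, cut at about 14% in these data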;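 further: inhibitors block serine hydrolase probe labeling of LYPLA1 so polarization falls; 0% = enzyme with DMSO and 100% = wells lacking LYPLA1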
# PME-1 primary: blocks human protein phosphatase methylesterase 1; Q9Y570; recombinant PME-1, FP-Rh probe fluorescence polarization; inhibition, % at 5.9 µM; 0.53% of 320,000 active; AID 2130;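 active means inhibition above the campaign mean of all compounds plus 3 SD, cut at about 26% in these data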;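 further: competitive labeling of PME-1 active site by serine hydrolase directed probe; 0% = PME-1 with DMSO and 100% = wells lacking PME-1 enzyme; inhibitors block probe labeling so polarization falls and inhibition rises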
# Target sequence (Q9Y570 whole entry, looked up): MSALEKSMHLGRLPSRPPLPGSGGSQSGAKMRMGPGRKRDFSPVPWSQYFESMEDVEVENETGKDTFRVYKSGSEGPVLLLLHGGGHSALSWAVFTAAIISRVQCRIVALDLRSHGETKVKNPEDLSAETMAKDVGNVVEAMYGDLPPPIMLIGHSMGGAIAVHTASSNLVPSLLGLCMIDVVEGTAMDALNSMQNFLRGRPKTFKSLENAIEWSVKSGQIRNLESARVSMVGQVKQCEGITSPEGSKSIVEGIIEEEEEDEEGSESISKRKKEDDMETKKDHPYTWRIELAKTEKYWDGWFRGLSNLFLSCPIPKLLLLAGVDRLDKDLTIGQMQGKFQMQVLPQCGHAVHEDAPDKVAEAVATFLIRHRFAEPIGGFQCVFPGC
# PAD4 inh: inhibitors of human PAD4; 0.41% of 330,000 active; inhibition, % at 6.36 µM; Q9UM07; recombinant PAD4, RCA probe fluorescence polarization;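 active means percent inhibition above a cutoff equal to the mean of all tested compounds plus 3 SD, cut at about 15% in these data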;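 further: 0% = PAD4 with RCA probe and DMSO and 100% = probe without PAD4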
# LYPLA2 inh: counter-screen for PME1 inhibitors: inhibitors of human LYPLA2 | O95372 | recombinant LYPLA2, FP-Rh probe fluorescence polarization | inhibition, % at 5.9 µM | 0.38% of 320,000 active | AID 2177;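 active means inhibition above the screen-wide mean plus 3 SD, limit set per campaign, cut at about 26% in these data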;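 further: 0% = LYPLA2 with DMSO and 100% = wells lacking LYPLA2 enzyme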
# Fam108B inh: Fam108B inhibition, counter-screen for RBBP9 inhibitors | recombinant Fam108B, FP-Rh probe fluorescence polarization | 0.33% of 300,000 active | inhibition, % at 9.51 µM;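 active means inhibition above the screen mean inhibition plus 3 SD, computed separately per campaign, cut at about 18% in these data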;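 further: inhibitors lower polarization as less probe binds the enzyme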
# LYPLA2 confirm: LYPLA2 (human) inhibition, confirmation counter-screen. shares compounds with LYPLA2 inh. recombinant LYPLA2, FP-Rh probe fluorescence polarization. 72% of 1,100 active. inhibition, % at 5.9 µM;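 active means mean inhibition across replicates above the hit cutoff set in the primary screen, cut at about 26% in these data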;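 further: blocked labeling of the enzyme by serine hydrolase FP-Rh probe lowers polarization; 0% = enzyme with DMSO and 100% = wells lacking LYPLA2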
# LYPLA2 gel ABPP: blocks human acyl-protein thioesterase 2 in gel ABPP; rhLYPLA2 in mouse brain proteome, gel ABPP FP-Rh; inhibition, % at 20 µM; shares compounds with LYPLA2 inh; 30% of 150 active;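 active means inhibition of LYPLA2 enzyme probe labeling above about 50%, limit read from the data; inactive means inhibition below that limit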;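 further: loss of FP-Rh probe labeling of the LYPLA2 gel band measured as band density; 0% = DMSO only control band and 100% = blank gel background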
# An asterisk follows results filed as active; x = no result given.
SMILES,GSTO1 counter,LYPLA1 counter,PME-1 primary,PAD4 inh,LYPLA2 inh,Fam108B inh,LYPLA2 confirm,others
OC(COCc1cccs1)CN1CCN(c2cccc(C(F)(F)F)c2)CC1 (configuration not stated),-1,3,-11,0,34*,1,29*,
CC(C)OCCCNC(=O)C(Cc1ccccc1)NS(=O)(=O)c1ccc2c(c1)CCC(=O)N2 (configuration not stated),1,0,0,1,2,1,x,
COc1ccc(N2CCN(C3CC(=O)N(Cc4ccccc4)C3=O)CC2)cc1 (configuration not stated),1,-3,4,-4,0,2,x,
Cc1ccc(C(=O)NC(Cc2cccc(C(F)(F)F)c2)C(=O)O)cc1 (configuration not stated),x,x,x,-6,x,x,x,
CCOc1ccc(N2C(=O)CC(N3CCN(c4ccc(C(=O)c5ccncc5)cc4)CC3)C2=O)cc1 (configuration not stated),6,5,-4,-3,29*,4,20,
Cn1c(NC2CCCCC2)c(N=O)c(=O)n(C)c1=O,9,0,-1,-9,-3,-2,x,
Cc1c[nH]c2ccccc12,2,3,1,-5,2,-3,x,
C[C@@H](NC(=O)C(=O)c1c[nH]c2ccccc12)c1ccccc1,-3,2,5,4,6,-3,x,
COc1cccc(NC(=O)CN2C(=O)COc3ccc(S(=O)(=O)N4CCOCC4)cc32)c1,1,-1,-6,-5,38*,1,35*,
CN(Cc1cnn(Cc2ccccc2)c1)C(=O)c1cccc(S(=O)(=O)N2CCOCC2)c1,x,4,2,0,0,x,x,
O=C(CCc1nnc(CCCc2ccccc2)o1)NC(C1CC1)C1CC1,3,-2,-1,-1,-4,1,x,
COc1ccc(C(=O)NCC(=O)N/N=C/c2ccc(C)o2)cc1OC,1,-1,2,-5,0,4,x,
CCOc1cc(Br)c(/C=C2/C(=O)N(C)C(=S)N2CC(=O)OC)cc1OC,2,0,-1,-2,-2,4,x,
COc1ccc(Cl)cc1C(=O)Nc1cccc(-c2ccc3nncn3n2)c1,-14,7,-5,-11,27*,3,30*,
CCCC(=O)Nc1ccc(NC(=S)NC(=O)c2ccccc2[N+](=O)[O-])cc1,-1,2,2,-4,30*,3,31*,
COc1ccc(NC(=O)Nc2ccc(C(C)C)cc2)cc1,18,-1,0,-1,-2,-2,x,
O=c1ccc(-c2ccccc2)nn1Cc1ccc(F)cc1,1,1,1,0,27*,7,24,
COc1ccccc1NC(=O)COC(=O)c1ccc([N+](=O)[O-])s1,34,4,-1,-4,8,5,x,
Cc1ccccc1NS(=O)(=O)c1nnc(NC(=O)C(C)C)s1,4,1,-1,-7,2,2,x,
CCc1ccc(C(=O)Cn2cnc3cc([N+](=O)[O-])ccc3c2=O)cc1,-9,-1,-1,-7,46*,3,37*,
COc1ccc(CCNc2oc(-c3ccc(OC)c(OC)c3)nc2P(=O)(OC)OC)cc1OC,4,1,4,4,28*,3,-5,
NC(=O)CC(NC(=O)c1ccc(Br)cc1)c1ccc(N2CCN(c3ccccc3)CC2)c([N+](=O)[O-])c1 (configuration not stated),2,-4,-1,5,26*,-2,28*,
COc1ccc2c(c1)CCc1cnc(N)nc1-2,2,0,3,0,-3,6,x,
O=C(N=C1SC2CS(=O)(=O)CC2N1CCc1ccc(F)cc1)C1CCCCC1 (configuration not stated),-3,2,-3,1,6,-7,x,
COc1ccc(OC)c(-c2cc(C(=O)Nc3c(C)nn(Cc4ccccc4C)c3C)no2)c1,-4,11,-5,-2,64*,-7,55*,LYPLA2 gel ABPP=50*
SMILES,GSTO1 counter,LYPLA1 counter,PME-1 primary,PAD4 inh,LYPLA2 inh,Fam108B inh,LYPLA2 confirm,others
CCc1ccc(OCC(O)CN2CCC(CN3C(=O)c4cccc5cccc(c45)C3=O)CC2)cc1 (configuration not stated),7,-3,5,1,29*,-1,29*,
CCc1nnc(NS(=O)(=O)c2ccc(N/C=C(\C=O)c3nc4cc(Cl)ccc4o3)cc2)s1,-21,0,6,-3,29*,-3,43*,
Clc1ccc(C#Cc2cccnc2)cc1,-1,-2,0,1,11,-1,x,
COc1ccccc1N(C(=O)CNC(=O)c1ccco1)C(C(=O)NC1CCCCC1)c1ccncc1 (configuration not stated),-1,-1,0,9,6,-4,x,
COCCCNC(=O)c1sc2ncn(CC(=O)Nc3ccc(C)c(Cl)c3)c(=O)c2c1C,-1,-11,-5,-1,42*,-3,35*,
COc1ccc(CS(=O)(=O)CC(C)(O)c2ccccc2Cl)cc1 (configuration not stated),0,-1,5,0,-3,-5,x,
CON=Cc1ccc(N2CCN(C(=O)c3cccc(C(F)(F)F)c3)CC2)c([N+](=O)[O-])c1,x,x,x,x,x,x,x,LYPLA2 gel ABPP=88*
COc1cccc(-c2cc(C(=O)Nc3c(C)nn(Cc4ccccc4)c3C)no2)c1,-2,8,2,-3,56*,1,45*,
COc1ccc(CCNC(=O)COc2ccc(-c3ccccc3)cc2)cc1OC,1,0,-1,3,30*,7,31*,
O=C(NC1CCc2ccccc21)c1cc(COc2cncc(Cl)c2)on1 (configuration not stated),5,4,3,0,43*,1,33*,
COc1ccc(OC)c(-c2cc(C(=O)Nc3c(C)nn(Cc4ccccc4Cl)c3C)no2)c1,-6,-2,-5,-6,40*,-9,29*,
CC1=Nc2ccccc2/C1=C/c1sc(=O)n(CC(=O)N2CCCC2)c1O,-4,-1,5,-8,-4,4,x,
Cc1ccc(C(=O)N2CCN(C)CC2)cc1S(=O)(=O)N1CCCCCC1,-2,1,18,0,27*,-2,-4,
COC(=O)N/N=C/c1ccccc1OCCOc1ccc(OC)cc1,-3,1,-6,-2,35*,-1,42*,
COC(=O)c1ccc(CNC(=O)c2cc(COc3cncc(Cl)c3)on2)cc1,5,1,7,-4,35*,1,35*,
